In ChEMBL document CHEMBL3988442, “University of Dundee, Small-Polar-MMV Screening Library” (2021):
For some assays here: Results with a measured potency or affinity are listed apart.

How the values were obtained:
Design in all cases: scale not given: direction of the effect not stated beside the values
[1] = target: Protein translocase subunit SecA (Escherichia coli (strain K12)) (UniProt P10408); test: Assay to Identify E. coli SecA ATPase Inhibitors; format: functional; details: 30 µM
[2] = target: T1, Ubiquitin-activating enzyme e1, putative (Leishmania donovani (strain BPK282A1)) (UniProt E9BSI1); test: Leishmania donovani Ubiquitin Activating Enzyme (LdE1); format: functional; details: 30 µM
T1 sequence (whole entry): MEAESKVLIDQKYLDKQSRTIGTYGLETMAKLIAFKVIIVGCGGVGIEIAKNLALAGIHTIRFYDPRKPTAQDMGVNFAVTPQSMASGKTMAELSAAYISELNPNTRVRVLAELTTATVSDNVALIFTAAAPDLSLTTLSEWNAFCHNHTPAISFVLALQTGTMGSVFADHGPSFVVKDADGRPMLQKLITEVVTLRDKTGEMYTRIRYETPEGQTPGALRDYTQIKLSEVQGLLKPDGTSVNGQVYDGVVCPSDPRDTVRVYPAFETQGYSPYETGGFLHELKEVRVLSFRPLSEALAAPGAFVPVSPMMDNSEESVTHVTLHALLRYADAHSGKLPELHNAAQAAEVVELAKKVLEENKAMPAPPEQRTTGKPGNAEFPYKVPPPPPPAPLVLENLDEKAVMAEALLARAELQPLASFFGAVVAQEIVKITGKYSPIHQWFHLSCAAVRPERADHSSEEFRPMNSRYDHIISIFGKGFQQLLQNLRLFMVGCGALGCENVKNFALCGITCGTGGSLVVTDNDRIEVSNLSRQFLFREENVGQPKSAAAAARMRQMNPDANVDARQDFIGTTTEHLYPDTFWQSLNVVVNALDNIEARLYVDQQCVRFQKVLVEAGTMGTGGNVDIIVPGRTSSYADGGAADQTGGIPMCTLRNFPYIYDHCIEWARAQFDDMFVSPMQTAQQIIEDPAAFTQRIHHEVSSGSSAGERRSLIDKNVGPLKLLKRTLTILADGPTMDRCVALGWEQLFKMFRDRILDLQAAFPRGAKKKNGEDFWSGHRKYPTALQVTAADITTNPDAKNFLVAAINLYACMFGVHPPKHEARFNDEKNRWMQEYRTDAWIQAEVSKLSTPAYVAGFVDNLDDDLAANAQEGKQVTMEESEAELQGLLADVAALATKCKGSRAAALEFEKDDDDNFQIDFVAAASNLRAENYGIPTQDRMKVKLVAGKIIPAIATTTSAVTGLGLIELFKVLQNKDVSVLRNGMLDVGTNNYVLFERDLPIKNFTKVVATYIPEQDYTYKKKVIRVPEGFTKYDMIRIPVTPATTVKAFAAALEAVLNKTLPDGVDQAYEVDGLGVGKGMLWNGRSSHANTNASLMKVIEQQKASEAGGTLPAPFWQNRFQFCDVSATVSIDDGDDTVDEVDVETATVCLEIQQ

[3] = target: AMP-activated protein kinase, AMPK (Homo sapiens) (UniProt P54646+O43741+P54619+Q9UGJ0+Q9Y478+Q13131+Q9UGI9); test: AMP-dependent Kinase enzyme assay. An in vitro enzyme assay that detects ADP turnover that is directly proportional to AMPK activity. This uses naive AMPK that is activated during the assay with MK-8722; format: functional; details: 30 µM
[4] = target: Sialic acid-binding Ig-like lectin 9 (Homo sapiens) (UniProt Q9Y336); test: Hs-Siglec9 ALPHAscreen SOP 20170721; details: 10 µM
Sequence of Sialic acid-binding Ig-like lectin 9 (Homo sapiens) (Q9Y336 whole entry): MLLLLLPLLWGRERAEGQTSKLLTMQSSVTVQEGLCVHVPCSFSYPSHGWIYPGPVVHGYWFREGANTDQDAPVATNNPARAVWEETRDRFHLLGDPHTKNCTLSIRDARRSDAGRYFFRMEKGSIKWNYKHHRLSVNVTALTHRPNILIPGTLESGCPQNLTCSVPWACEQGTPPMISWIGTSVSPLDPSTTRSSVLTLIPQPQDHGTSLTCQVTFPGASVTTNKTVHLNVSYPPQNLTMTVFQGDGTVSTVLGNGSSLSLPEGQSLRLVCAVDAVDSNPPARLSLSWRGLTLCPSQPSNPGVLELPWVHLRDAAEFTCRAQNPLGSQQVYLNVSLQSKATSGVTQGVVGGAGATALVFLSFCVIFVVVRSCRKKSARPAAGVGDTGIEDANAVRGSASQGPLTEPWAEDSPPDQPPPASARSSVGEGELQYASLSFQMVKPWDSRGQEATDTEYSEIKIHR

Trypanosoma cruzi = test: Trypanosoma cruzi phosphomannomutase and mannose-1-phosphate guanylyltransferase assay; format: functional; details: 10 µM
[5] = target: T2, Arginase-2, mitochondrial (Homo sapiens) (UniProt P78540); test: in vitro enzyme assay to detect the production of urea directly proportional to the activity of Arginase II; format: functional; details: 33.3 µM; further: in the data most compounds retested in dose-response had high values
T2 sequence (whole entry): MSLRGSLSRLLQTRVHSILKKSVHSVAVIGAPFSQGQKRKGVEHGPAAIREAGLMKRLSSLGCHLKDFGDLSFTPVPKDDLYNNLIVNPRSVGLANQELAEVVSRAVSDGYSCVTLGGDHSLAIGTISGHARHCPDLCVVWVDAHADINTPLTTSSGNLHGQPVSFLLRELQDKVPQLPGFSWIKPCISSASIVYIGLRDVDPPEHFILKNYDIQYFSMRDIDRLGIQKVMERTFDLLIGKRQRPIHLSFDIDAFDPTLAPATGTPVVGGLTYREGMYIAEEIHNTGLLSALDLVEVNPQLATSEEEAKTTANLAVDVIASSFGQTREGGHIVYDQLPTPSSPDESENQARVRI

[6] = target: T3, Proteasome subunit beta (Trypanosoma cruzi) (UniProt O96673); test: Trypanosoma cruzi proteasome chymotrypsin-like activity (TcProtChymo) assay.; further: in the data most compounds retested in dose-response had high values; format: functional; details: 9.37 µM
T3 sequence (whole entry): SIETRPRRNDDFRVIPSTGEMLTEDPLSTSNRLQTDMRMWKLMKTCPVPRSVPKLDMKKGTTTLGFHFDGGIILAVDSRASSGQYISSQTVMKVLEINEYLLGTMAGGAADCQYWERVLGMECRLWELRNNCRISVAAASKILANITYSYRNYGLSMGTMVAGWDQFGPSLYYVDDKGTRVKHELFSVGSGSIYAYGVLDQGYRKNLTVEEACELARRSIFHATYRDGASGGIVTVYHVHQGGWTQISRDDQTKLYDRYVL

Homo sapiens = species: Homo sapiens; test: To identify inhibition of the IFN signalling (Jak-Stat) pathway via expression of an eGFP reporter gene under the control of an IFN-stimulated response element (ISRE) containing MxA promoter.; format: functional; details: 30 µM
[7] = target: T4, Tyrosyl-tRNA synthetase, putative (Trypanosoma cruzi (strain CL Brener)) (UniProt Q4DSP6); test: Trypanosoma cruzi tyrosyl tRNA synthetase (TcYRS) _High Tyrosine SOP; format: functional; details: 30 µM; further: in the data most compounds retested in dose-response had high values
T4 sequence (whole entry): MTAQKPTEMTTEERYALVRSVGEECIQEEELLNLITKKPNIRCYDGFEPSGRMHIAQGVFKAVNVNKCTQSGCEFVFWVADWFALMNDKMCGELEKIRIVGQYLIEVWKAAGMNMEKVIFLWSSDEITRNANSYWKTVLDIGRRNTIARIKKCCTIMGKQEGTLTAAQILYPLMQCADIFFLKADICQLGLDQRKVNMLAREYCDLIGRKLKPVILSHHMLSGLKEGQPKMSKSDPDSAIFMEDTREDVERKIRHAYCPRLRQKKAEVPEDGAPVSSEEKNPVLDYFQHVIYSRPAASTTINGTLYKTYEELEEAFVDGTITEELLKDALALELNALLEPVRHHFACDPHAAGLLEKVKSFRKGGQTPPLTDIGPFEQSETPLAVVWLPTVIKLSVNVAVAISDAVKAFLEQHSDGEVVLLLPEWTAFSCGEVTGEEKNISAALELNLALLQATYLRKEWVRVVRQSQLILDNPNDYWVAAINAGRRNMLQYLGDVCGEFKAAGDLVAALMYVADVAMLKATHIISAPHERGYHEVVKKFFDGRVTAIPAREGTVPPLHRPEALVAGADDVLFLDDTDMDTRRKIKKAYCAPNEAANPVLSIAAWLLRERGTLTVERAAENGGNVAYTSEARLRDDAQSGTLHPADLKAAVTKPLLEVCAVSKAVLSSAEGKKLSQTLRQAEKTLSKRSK

[8] = target: T4, Tyrosyl-tRNA synthetase, putative (Trypanosoma cruzi (strain CL Brener)); test: Trypanosoma cruzi tyrosyl tRNA synthetase (TcYRS) SOP; format: functional; details: 30 µM
[9] = target: Chromo domain-containing protein 1 (Saccharomyces cerevisiae (strain ATCC 204508 / S288c) (Baker's yeast)) (UniProt P32657); test: ScCHD-1 Enzyme Inhibition Assay; format: functional; details: 30 µM; further: in the data most compounds retested in dose-response had high values
Sequence of Chromo domain-containing protein 1 (Saccharomyces cerevisiae (strain ATCC 204508 / S288c) (Baker's yeast)) (P32657 whole entry, the tested form may be a part): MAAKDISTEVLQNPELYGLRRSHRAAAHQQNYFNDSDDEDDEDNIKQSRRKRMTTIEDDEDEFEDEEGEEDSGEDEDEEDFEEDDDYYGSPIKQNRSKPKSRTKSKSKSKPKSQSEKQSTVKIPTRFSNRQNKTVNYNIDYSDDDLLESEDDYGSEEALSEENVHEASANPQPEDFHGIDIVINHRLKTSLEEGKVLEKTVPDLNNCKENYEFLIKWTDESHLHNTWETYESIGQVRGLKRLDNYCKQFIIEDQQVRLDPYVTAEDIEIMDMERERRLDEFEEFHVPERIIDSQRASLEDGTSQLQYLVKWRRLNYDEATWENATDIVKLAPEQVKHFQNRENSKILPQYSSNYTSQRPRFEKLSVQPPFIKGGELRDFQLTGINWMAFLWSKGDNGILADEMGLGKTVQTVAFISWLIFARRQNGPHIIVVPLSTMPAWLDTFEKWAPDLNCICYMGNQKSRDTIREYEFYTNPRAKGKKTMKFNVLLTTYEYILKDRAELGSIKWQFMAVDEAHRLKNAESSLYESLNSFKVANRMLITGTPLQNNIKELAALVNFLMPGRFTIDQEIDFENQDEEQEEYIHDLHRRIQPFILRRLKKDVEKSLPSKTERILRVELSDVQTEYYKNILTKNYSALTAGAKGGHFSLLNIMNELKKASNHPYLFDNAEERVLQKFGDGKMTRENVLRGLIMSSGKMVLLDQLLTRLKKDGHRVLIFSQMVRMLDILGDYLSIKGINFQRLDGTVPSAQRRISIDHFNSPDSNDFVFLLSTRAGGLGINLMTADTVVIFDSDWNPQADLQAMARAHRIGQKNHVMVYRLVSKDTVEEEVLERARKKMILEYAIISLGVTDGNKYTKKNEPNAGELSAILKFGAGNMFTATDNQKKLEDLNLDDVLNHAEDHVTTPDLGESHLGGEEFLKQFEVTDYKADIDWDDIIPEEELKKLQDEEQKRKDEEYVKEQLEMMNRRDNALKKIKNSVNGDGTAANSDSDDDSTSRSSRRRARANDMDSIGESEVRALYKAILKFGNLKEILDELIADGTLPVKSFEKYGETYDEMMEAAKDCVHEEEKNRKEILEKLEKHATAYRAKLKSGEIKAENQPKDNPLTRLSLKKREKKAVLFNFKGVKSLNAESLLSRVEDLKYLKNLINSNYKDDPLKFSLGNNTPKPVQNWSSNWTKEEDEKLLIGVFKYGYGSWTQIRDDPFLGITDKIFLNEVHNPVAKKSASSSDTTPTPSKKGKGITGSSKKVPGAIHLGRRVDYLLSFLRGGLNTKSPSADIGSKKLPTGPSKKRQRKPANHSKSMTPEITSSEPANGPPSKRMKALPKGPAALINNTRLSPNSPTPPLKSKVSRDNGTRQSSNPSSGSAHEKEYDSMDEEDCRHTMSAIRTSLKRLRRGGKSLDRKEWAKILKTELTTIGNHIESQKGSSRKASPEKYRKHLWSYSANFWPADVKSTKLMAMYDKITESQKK

Sequence of Protein translocase subunit SecA (Escherichia coli (strain K12)) (P10408 whole entry): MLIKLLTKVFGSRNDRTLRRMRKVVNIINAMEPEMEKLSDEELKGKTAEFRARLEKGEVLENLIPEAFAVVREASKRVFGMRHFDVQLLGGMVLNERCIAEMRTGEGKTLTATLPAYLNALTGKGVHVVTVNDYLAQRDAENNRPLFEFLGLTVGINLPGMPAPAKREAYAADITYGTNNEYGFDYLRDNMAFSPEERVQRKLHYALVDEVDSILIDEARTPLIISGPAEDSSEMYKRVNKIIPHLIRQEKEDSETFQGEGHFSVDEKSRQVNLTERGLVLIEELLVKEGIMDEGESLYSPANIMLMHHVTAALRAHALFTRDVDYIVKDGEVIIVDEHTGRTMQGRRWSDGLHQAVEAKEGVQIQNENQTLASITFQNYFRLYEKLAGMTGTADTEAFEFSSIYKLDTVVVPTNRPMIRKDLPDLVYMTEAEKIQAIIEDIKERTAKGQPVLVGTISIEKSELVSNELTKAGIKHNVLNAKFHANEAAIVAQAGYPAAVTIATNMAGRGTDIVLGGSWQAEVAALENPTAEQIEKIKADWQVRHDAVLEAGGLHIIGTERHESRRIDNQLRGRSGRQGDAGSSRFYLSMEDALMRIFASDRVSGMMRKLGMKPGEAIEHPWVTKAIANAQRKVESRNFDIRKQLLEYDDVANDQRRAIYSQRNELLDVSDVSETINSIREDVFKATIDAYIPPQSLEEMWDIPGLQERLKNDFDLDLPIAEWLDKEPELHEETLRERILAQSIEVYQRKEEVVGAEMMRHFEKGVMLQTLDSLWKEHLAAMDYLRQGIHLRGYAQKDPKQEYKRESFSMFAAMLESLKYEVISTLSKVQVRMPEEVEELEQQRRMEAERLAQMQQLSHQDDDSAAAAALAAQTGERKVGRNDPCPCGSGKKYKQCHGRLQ

SMILES | Percent Effect [1] [%] | Percent Effect [2] [%] | Percent Effect [3] [%] | Percent Effect [4] [%] | Percent Effect (Trypanosoma cruzi) [%] | Percent Effect [5] [%] | Percent Effect [6] [%] | Percent Effect (Homo sapiens) [%] | Percent Effect [7] [%] | Percent Effect [8] [%] | Percent Effect [9] [%]
Cc1cc(C)n(CC2CN(CCOc3cccc(F)c3)CCO2)n1 (stereo not given) | -4.88 | 7.89 | 0.382 | 4.47 | 1.59 | -3.24 | 1.1 | 24.5 | 4.43 | 16.1 | -3.81
Cc1ncc(CN2Cc3ccccc3O[C@]3(CC[C@H](CO)CC3)C2)cn1 | -1.38 | 6.76 | 8.93 | 6.44 | -2.57 | 0.696 | 0.78 | 8.08 | 3.23 | 9.09 | -4.96
c1ccc(C2CCCN2Cc2nnnn2C2CC2)cc1 (stereo not given) | -4.62 | -6.94 | -1.81 | -5.25 | -3.01 | -1.32 | 9.12 | -12.1 | 3.16 | 0 | 7.75
COCCN(Cc1ccoc1)C(=O)c1cccnc1SC | -1.15 | 5.2 | 9.17 | 2.43 | -4.24 | 7.1 | 1.04 | 1.32 | 3.17 | 6.41 | -5.39
CN(c1ccc(F)c(F)c1)S(=O)(=O)c1cc(C(=O)O)cs1 | -0.362 | -5.41 | -0.676 | 1.81 | -6.32 | -1.6 | -5.95 | 10.4 | -0.493 | -1.24 | -2.7
Cc1cc(C)n(CC2CCCCN2CC(=O)Nc2nncs2)n1 (stereo not given) | -3.75 | 8 | -5.11 | 15 | 7.69 | 14.6 | 0.349 | 13.2 | 6.01 | 16.1 | -8.51
c1csc(-c2nc(CN3CCCC3Cn3cncn3)co2)c1 (stereo not given) | -2.28 | -5.48 | -7.9 | 1.3 | 6.86 | -3.18 | 5.68 | -9.88 | 2.15 | 5 | -3.71
O=C(NCCS(=O)(=O)N1CCc2ccccc21)c1c(O)cc(F)cc1F | -5.35 | 2.6 | -0.496 | -10.7 | 4.41 | -6.11 | 8 | 4.49 | -12.4 | 0 | -23.1
CC(C)NC(=O)[C@@H]1CCO[C@@H]2CCN(c3ncccn3)C[C@H]21 | -6.07 | 16 | -1.13 | 0.524 | 0.579 | -45 | 4.1 | -11 | 8.33 | 10 | -7.2
CN(CC(=O)N(C)C1CCCCC1)C1CCc2ccccc21 (stereo not given) | -3.95 | 7.89 | 6.4 | -4.14 | -7.14 | 3.45 | 7.35 | 15.2 | 2.45 | 9.76 | -6.2
